Source: PubChem (National Center for Advancing Translational Sciences (NCATS))
Sfp inh: blocks B. subtilis Sfp PPTase activity; Q9F4F7; Biochemical Sfp PPTase activity, qHTS; Potency, µM, hits mostly inhibitors; 310,000 compounds, 3.5% hits; AID 1490;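 also: the enzyme is Sfp with the accession as filed and its product quenches rhodamine fluorescence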
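After 15 min at room temperature with compound, 15 nM Sfp received 5 uM rhodamine-CoA plus 12.5 uM BHQ-2-ybbR (50 mM Hepes pH 7.6, 10 mM MgCl2). Rate came from the fluorescence difference over 30 min, ex 525/em 598 nm.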
BAZ2B inh: blocks human BAZ2B. Potency, µM (highest dose often 114 µM), hits mostly inhibitors. Q9UIF8. AlphaScreen BAZ2B-H3K14Ac peptide displacement. 360,000 compounds, 4.4% hits; also: nearly all actives have a fitted effect of over 60% in size
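Multi-concentration screen (max 110 uM) measuring displacement of acetylated histone H3 peptide from BAZ2B by AlphaScreen, using 50 nM protein, 50 nM peptide and 10 ug/mL streptavidin donor plus Ni-chelate acceptor beads.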
G9a block: blocks human histone lysine methyltransferase G9a | Q96KQ7 | G9a H3K9 monomethylation, AlphaScreen, 2 h | Potency, µM (top dose mostly 102 µM), usual class: inhibitors | 350,000 compounds, 8.8% hits | AID 504332; also: nearly all actives have a fitted effect of over 75% in size
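Enzyme 20 nM + cpd, 15 min RT; add b-H3K9 pep 500 nM / SAM 20 uM; 2 h RT; anti-H3K9me1 Ab 0.5 ug/mL + SA donor / anti-rabbit acceptor beads 20 ug/mL each, 10 min; AlphaScreen read.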
L3MBTL1 block: L3MBTL1 (human) inhibition | Q9Y468 | AlphaScreen L3MBTL1–H3K9me1 peptide binding | Potency, µM (titrated, usually from 57.1 µM), usual class: inhibitors | 230,000 compounds, 0.66% hits | AID 485360; also: nearly all actives have a fitted effect of over 60% in size
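L3MBTL1 (50 nM) pre-complexed 30 min with biotinylated H3(1-15)K9me1 peptide (75 nM), then compounds added for 30 min at room temperature; AlphaScreen streptavidin donor/nickel chelate acceptor beads (10 ug/mL final) read after 30 min dark incubation.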
HP1b chromo inh: blocks HP1-beta chromodomain binding to methylated histone tails | AlphaScreen HP1-beta / biotin-H3K9me3 peptide binding | 390,000 compounds, 0.56% hits | P83916 | Potency, µM (top dose mostly 114 µM), actives largely listed as inhibitors; also: nearly all actives have a fitted effect of over 70% in size
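HP1-beta protein (50 nM final) preincubated 30 min at room temperature with biotinylated H3(1-18)K9me3 peptide (50 nM) in PBS pH 7.4, 0.01% Tween-20, then compound added for 30 min. AlphaScreen streptavidin donor/nickel chelate acceptor beads (10 ug/mL final), 30 min dark, luminescence read.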
JMJD2A Tudor: JMJD2A Tudor domain (human) inhibition. Potency, µM (titrated, usually from 114 µM), hits mostly inhibitors. O75164. AlphaScreen JMJD2A-Tudor / H3K4me3 peptide binding. 390,000 compounds, 4.4% hits. AID 504339; also: nearly all actives have a fitted effect of over 50% in size
A number is an active result; n = inactive; u = inconclusive; x = no result given; [ ] = remark or other dose. Compounds with a hit are over-represented: about 12% of the library has one in this group of screens. Calls follow the shape of the dose curve; as a rule, active = well fitted curve in the direction sought with a large enough effect; inconclusive = small, poorly fitted or top-dose-only effect, or another doubt; inactive = no such curve, though single readings can be large; an effect the other way counts as inactive or inconclusive.

SMILES	Sfp inh	BAZ2B inh	G9a block	L3MBTL1 block	HP1b chromo inh	JMJD2A Tudor
Cc1cc2c(s1)c1cnn(Cc3ccc(F)cc3)c(=O)c1n2C	x	x	x	x	x	n
Cc1ccc(O)c(NC(=O)c2ccc(Br)c(S(=O)(=O)N3CCCCC3)c2)c1	x	18µM	u	x	n	u
Cc1cc(-c2n[nH]c(=S)n2/N=C/c2ccc(Cl)c([N+](=O)[O-])c2)n[nH]1	u	u	1.4µM	n	n	40µM
O=C(Nc1ccccc1)Nc1ccc2nnsc2c1	n	n	n	n	n	79µM
Cc1ccc(CNC(=S)Nc2cc(C(=O)O)ccc2C)cc1	n	n	n	x	n	n
CCN(Cc1ccccc1)S(=O)(=O)c1ccc(C(=O)N(CCCN(C)C)c2nc3cc(C)cc(C)c3s2)cc1	x	u	25µM	n	u	u
COc1cc(C(=O)Nc2sc3c(c2C#N)CCCC3)c(Br)c(OC)c1OC	x	n	n	x	n	n
COc1ccc(-c2nn(-c3ccccc3)cc2C(=O)Nc2cccc(C(=O)O)c2)cc1[N+](=O)[O-]	n	39.8µM	x	n	n	50.1µM
COc1ccc(S(=O)(=O)N(Cc2ccc(OC)c(OC)c2)Cc2ccco2)cc1	n	u	50.1µM	n	n	n
Cc1ccccc1-n1c(O)cc(=O)[nH]c1=S	56µM	n	45µM	n	n	n
Cc1cc(C)c(NC(=O)CSc2nc3ccccc3c3nc(-c4ccccc4)nn23)c(C)c1	x	n	n	x	n	n
O=C1CS(=O)(=O)C2(C(=O)N(Cc3ccccc3)c3ccccc32)N1c1ccccc1 (stereo unspecified)	x	n	n	x	n	n
O=C(COC(=O)Cn1cnc2ccccc2c1=O)NCCC1=CCCCC1	n	n	11.2µM	n	n	n
COCCCNc1nc2c(-c3cccc(Br)c3)nnn2c2ccccc12	x	n	n	x	n	n
O=C(c1ccc([N+](=O)[O-])cc1)N1CCN(c2ccc(Nc3ccccc3)nn2)CC1	x	n	n	x	n	n
CC(=O)c1c(Cl)nc2cccc3c2c1-c1ccccc1C3=O	n	n	28µM	n	n	n
CCCOc1ccc(C(=O)Nc2ccc3oc(-c4ccc5ccccc5c4)nc3c2)cc1	x	n	n	x	n	n
COc1ccc(Cn2nnnc2CN(Cc2cc3cc(C)ccc3[nH]c2=O)C2CCCC2)cc1	20µM	n	u	n	n	n
CN1C(=O)/C(=C/C=C2/CCCN2C)N(C)C1=S	79µM	u	x	n	n	n
COC(=O)[C@@H]1C[C@H]1[C@@H](NC(=O)c1ccc(Br)cc1)c1ccccc1	n	x	x	x	x	x
Cn1c(=O)c(=O)n(C)c2cc(N3CCOCC3)c(NS(=O)(=O)c3ccc(F)c(Cl)c3)cc21	n	n	n	x	n	n
Cc1cc(C)cc(NC(=O)Nc2cccs2)c1	x	n	u	x	n	n
Cc1ccc(C)c(N2CCN(C(=O)c3ccc(N4CCOCC4)c([N+](=O)[O-])c3)CC2)c1	n	u	45µM	x	45µM	56µM
CCOc1ccc(OCCC(=O)NNC(=O)c2cc(OC)c(OC)c(OC)c2)cc1	x	n	79µM	n	n	n
CCOC(=O)c1coc(CNC(=O)c2c(C)oc3c2CCCC3)c1	n	u	56.2µM	n	n	n
SMILES	Sfp inh	BAZ2B inh	G9a block	L3MBTL1 block	HP1b chromo inh	JMJD2A Tudor
COc1cccc([C@@H]2Oc3ccc(OC)cc3C[C@H]2OC(=O)NS(=O)(=O)c2ccc(F)cc2)c1	n	x	x	x	x	x
O=C(CCS(=O)(=O)c1ccccc1)Nc1ncc([N+](=O)[O-])s1	n	n	45µM	x	n	n
CCOC(=O)CN1CC23C=CC(O2)C(C(=O)Nc2cc(OC)ccc2OC)C3C1=O (stereo unspecified)	n	n	n	n	n	n
COc1ccccc1NC(=O)c1c(-c2ccc(C)cc2)nnc2ccccc12	x	n	n	x	n	n
COc1ccc(OC)c(C2c3c(-c4ccc(Br)cc4)n[nH]c3C(=O)N2c2ccc(Cl)cc2)c1 (stereo unspecified)	x	x	u	x	n	u
COc1ccc(C2/C=C\CN(C(=O)C3CCCC3)C(C)C(=O)N2Cc2ccc(F)cc2)cc1 (stereo unspecified)	n	x	x	x	n	n
CCc1cc(-c2n[nH]c(=S)n2-c2ccccc2C)cs1	n	n	1.78µM	x	n	35.5µM
C=Cc1ccc(Cn2c(C(=O)O)c(CNC3CCCCC3)c3ccc(OC)cc32)cc1	x	u	n	x	n	n
O=C(CNc1ccccc1)N/N=C/c1c(O)ccc2ccccc12	n	n	n	x	n	n
COc1cccc(Cn2c(=O)n(-c3cccc(Cl)c3)c(=O)c3c4c(sc32)CN(C(C)=O)CC4)c1	x	n	n	x	n	n
CCOCCCN1CN(Cc2ccco2)CNC1=S	39.8µM	n	15.8µM	x	n	n
COc1ccccc1-n1c(=O)c2c3c(sc2n2c(=S)[nH]nc12)CCC3	n	n	3.16µM	n	n	14.1µM
COc1cccc2c1cc1c(=O)n(CC(=O)NCc3ccc(N(C)C)cc3)nc(C)n12	x	n	n	x	n	n
CCN(CC)CCNC(=O)c1ccc2nc(CCc3ccccc3)oc2c1	x	n	n	x	n	n
CCOC(=O)c1cnc2c(OC)cccc2c1Nc1cccc(O)c1	x	n	n	x	n	n
CCOC(=O)c1c(NC(=O)/C=C/c2ccc(C)cc2)sc(C(C)=O)c1C	x	n	u	x	n	n
O=[N+]([O-])c1ccc(N/N=C2\CC3CC=CC23)cc1 (stereo unspecified)	n	u	45µM	x	n	u
Cc1cc(C)c2c(CC(=O)Nc3ccc(S(=O)(=O)Nc4ncccn4)cc3)coc2c1	x	n	u	x	n	n
CCC(Sc1nc2ccncc2[nH]1)C(=O)Nc1ccc(F)cc1 (stereo unspecified)	x	n	n	x	n	n
COC(=O)c1ccc(C)c(N(CCO)CCO)c1	n	n	25.1µM	n	n	n
Cc1ccc(OCCSc2nc3ccccc3n2CC(=O)N2CCCCC2)cc1C	x	n	13µM	x	n	n
COc1ccc(CNCc2ccccc2)cc1COc1ccc(NC(C)=O)cc1	x	x	x	x	n	n
CCOC(=O)C1CCCN(Cc2ccc(OCc3ccccc3)c(OC)c2)C1 (stereo unspecified)	u	50.1µM	n[0.501 µM]	n[2.29 µM]	n	u
Cc1cc(=O)n2c(C(=O)Nc3ccc(C(=O)OC(C)C)cc3)c(C(=O)Nc3ccccc3)sc2n1	n	n	45µM	n	n	n
Cc1cc(C(F)(F)F)n2[nH]c(=O)c(N=Nc3ccccc3)c2n1	n	n	u	x	n	28.2µM
COc1cc(C(CC(=O)NCc2ccccc2Cl)N2Cc3ccccc3C2=O)cc(OC)c1OC (stereo unspecified)	x	n	n	x	n	n
Cc1cccc(-c2nc(S(=O)(=O)c3ccc(Cl)cc3)c(N3CCCCCC3)o2)c1	x	u	u	x	n	n
CCCCCC(=O)Nc1nc(C)c(-c2csc(Nc3cc(OC)ccc3OC)n2)s1	n	28.2µM	7.08µM	n	u	50.1µM
O=S(=O)(c1ccc(Br)cc1)N1CCN(S(=O)(=O)c2ccc3c(c2)OCCO3)CC1	x	x	x	x	x	n
COc1ccc(C(=O)O)cc1Nc1nc2ccc(C)cc2n2cnnc12	x	n	n	x	n	n
